Test results published in PubChem BioAssay AID434969 (The Scripps Research Institute Molecular Screening Center, 2010).
The other results are listed elsewhere or left out. Calls of active or inactive are those of the source.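 Rule for the calls: active = mean activation over three repeats above the cutoff from the earlier oxytocin receptor agonist screen (cut at about 20% in these data); inactive = the rest.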

Target: Oxytocin receptor (Homo sapiens) (UniProt P30559)
Experiment: oxytocin receptor activation, calcium signal – fluorescence, CHO-OTR cells, triplicate, counter-screen for V1R agonist project (AID 434969);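 note: peak over minimum fluorescence ratio within a 100 second FLIPR read; 0% = DMSO only wells and 100% = oxytocin high control wells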
Settings: Fluo-8 calcium fluorescence, at 3 µM, active compounds read high

Oxytocin receptor (Homo sapiens), sequence (P30559 whole entry, looked up): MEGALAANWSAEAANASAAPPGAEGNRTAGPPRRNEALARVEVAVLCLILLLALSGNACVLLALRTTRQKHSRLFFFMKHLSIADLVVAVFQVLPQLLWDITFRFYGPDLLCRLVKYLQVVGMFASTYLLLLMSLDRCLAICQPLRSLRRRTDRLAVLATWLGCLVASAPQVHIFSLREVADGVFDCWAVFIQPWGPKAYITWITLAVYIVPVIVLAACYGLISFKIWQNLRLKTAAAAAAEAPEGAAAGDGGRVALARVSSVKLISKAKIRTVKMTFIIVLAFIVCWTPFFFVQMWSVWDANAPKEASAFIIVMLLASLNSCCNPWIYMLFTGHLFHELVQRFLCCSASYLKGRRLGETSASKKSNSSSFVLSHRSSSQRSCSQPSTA

| SMILES | activation |
| --- | --- |
| Fc1cccc(Cl)c1COc1ccc(-c2nnco2)cc1 | -0.58% (inactive) |
| CCN(CC)c1ccc2cc(C(N)=O)/c(=N\NC(=O)c3ccncc3)oc2c1 | 15.6% (inactive) |
| O=C(c1ccccc1)c1ccc(OCC(O)CN2CCCC2)cc1 (stereo not drawn) | 2.06% (inactive) |
| CCN(CC)c1ccc(/C=N/NC(=O)c2cnccn2)c(O)c1 | 9.1% (inactive) |
| CC1(C)S[C@@H]2[C@H](N=CN3CCCCCC3)C(=O)N2[C@H]1C(=O)O | 0.49% (inactive) |
| Cc1cc(C)c(/C=C2\C(=O)Nc3ccccc32)[nH]1 | 16.6% (inactive) |
| O=C(CN1CCN(c2cccc(Cl)c2)CC1)Nc1ccc(S(=O)(=O)N2CCOCC2)cc1 | 5.65% (inactive) |
| O=c1c2cc(Br)ccc2nc(-c2cccc(Cl)c2)n1O | 15.4% (inactive) |
